Assay results published in PubChem BioAssay (NCATS).
Where “and” joins values, the source holds several entries; their conditions need not be identical. Identical values can stand only once. Records with an inconclusive call do not appear. Where a call stands in place of a potency, no number is given. Calls of active or inactive are those of the source. Unless noted, the call rests on the fitted dose curve; in most records, active means well fitted curve in the direction sought with a large enough effect; inconclusive means small, poorly fitted or top-dose-only effect, or another doubt; inactive means no such curve, though single readings can be large; an effect the other way counts as inactive or inconclusive.

What was measured:
[1] = Validation screen for small molecules that induce genotoxicity in human embryonic kidney (HEK293T) cells expressing luciferase-tagged ELG1 (AID 493106)
Method in brief: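 ELG1-luciferase reporter readout (ONE-Glo, 30 min, room temperature) after 16 hr compound treatment at 37 °C of HEK293T cells at 2,000 per well. Rising luminescence flags genotoxic stress.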

[2] = target: ATPase family AAA domain-containing protein 5 (Homo sapiens) (UniProt Q96QE3); test: Validation screen for small molecules that inhibit ELG1-dependent DNA repair in human embryonic kidney (HEK293T) cells expressing luciferase-tagged ELG1 (AID 493107);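 further: series mostly up to about 46 µM; inhibitors lower the ELG1-luciferase luminescence signal; nearly all actives have a fitted effect of over 70% in size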
Method in brief: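 Luciferase read-out, ONE-Glo, 30 min at room temperature, follows 16 h co-exposure at 37 C of compound and the DNA-damaging agent 5-fluorouridine. Cells: HEK293T with ELG1-luciferase fusion, 2,000 per well, DMSO as vehicle.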

[3] = Nrf2 qHTS screen for inhibitors: Validation (AID 493153; active means well fitted inhibition curve with a large enough effect in the main read-out, with a control signal flat, not every such curve was filed as active;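 on activity change, negative = inhibition: A549 cells with ARE-driven firefly luciferase reporter reporting Nrf2 activity; series mostly up to about 46 µM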); details: viability change: measured here: cytotoxicity max response
Method in brief: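 Concentration-response on A549 ARE_Fluc reporter cells exposed 18-24 h at 37 C, 5% CO2. Cytotoxicity read first by CellTiter-Fluor fluorescence (Ex 405/Em 525), then Nrf2 inhibition by BugLite luminescence after 15 min.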

[4] = qHTS for Inhibitors of Cell Surface uPA Generation: Validation Assay (AID 493164);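 further: RAW 264.7 macrophage cells exposed to compound for 18 h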
Method in brief: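 ATP-Lite luminescence read-out: ATP remains high when uPA activity-dependent LF translocation into the cytoplasm is blocked. RAW 264.7 cells, 18 h compound exposure at 37 C; 7-point titration, 2.45 nM to 38.3 uM final.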

[5] = target: Galactokinase (Homo sapiens) (UniProt P51570); test: qHTS Validation Assay for Inhibitors of Human Galactokinase (GALK) (AID 493189)
Sequence of Galactokinase (Homo sapiens) (P51570 whole entry, looked up): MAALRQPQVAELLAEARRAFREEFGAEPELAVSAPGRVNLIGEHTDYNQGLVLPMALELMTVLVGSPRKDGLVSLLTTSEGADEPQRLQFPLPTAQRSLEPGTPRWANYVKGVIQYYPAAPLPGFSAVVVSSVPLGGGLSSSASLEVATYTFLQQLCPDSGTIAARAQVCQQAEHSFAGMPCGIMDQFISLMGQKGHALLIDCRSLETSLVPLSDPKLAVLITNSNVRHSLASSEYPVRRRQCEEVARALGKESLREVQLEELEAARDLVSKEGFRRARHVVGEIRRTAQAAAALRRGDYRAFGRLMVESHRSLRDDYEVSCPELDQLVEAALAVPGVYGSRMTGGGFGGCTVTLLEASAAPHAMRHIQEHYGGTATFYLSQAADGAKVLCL
Method in brief: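 Enzyme activity is inferred from ATP consumption: human GALK phosphorylates galactose (100 uM) using 35 uM ATP for 1 h at room temperature, and luciferase-based Kinase-Glo Plus reports unconsumed ATP.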

[6] = Validation screen for small molecules that induce DNA re-replication in SW480 colon adenocarcinoma cells (AID 504364)
Method in brief: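 Image-based DNA content read-out: Hoechst stain 40 min, total nuclear fluorescence intensity (ex 405 nm, em 500-530 nm) after 48 h compound exposure of 250 SW480 cells/well at 37 C, 5% CO2, versus DMSO vehicle.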

[7] = target: Peptidyl-prolyl cis-trans isomerase NIMA-interacting 1 (Homo sapiens) (UniProt Q13526); test: qHTS Validation Assay to Find Inhibitors of Pin1 (AID 504536; active means well fitted inhibition curve with a large enough effect in the polarisation, with a control signal flat, not every such curve was filed as active; the % refers to the polarisation)
Sequence of Peptidyl-prolyl cis-trans isomerase NIMA-interacting 1 (Homo sapiens) (Q13526 whole entry, looked up): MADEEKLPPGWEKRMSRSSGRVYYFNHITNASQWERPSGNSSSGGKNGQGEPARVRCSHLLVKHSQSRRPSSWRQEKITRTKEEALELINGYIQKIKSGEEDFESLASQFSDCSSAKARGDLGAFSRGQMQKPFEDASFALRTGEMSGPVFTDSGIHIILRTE
Method in brief: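 Fluorescence polarization competition: compounds (titration) displace HiFluor-488-labeled Pin1-1b peptide from Pin1 (0.3 uM final) in pH 7.5 HEPES buffer with DTT, 10 min at room temperature; %Activity normalized to no-enzyme wells, curves fitted.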

[8] = target: Phosphoglycerate kinase, glycosomal (Trypanosoma brucei brucei) (UniProt P07378); test: qHTS Validation Assay to Find Inhibitors of Phosphoglycerate Kinase (AID 504547)
Method in brief: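 Luminescence end-point (Kinase-Glo Plus, 10 min) after a 60 min room-temperature coupled reaction. GAPDH at 100nM final supplies 1,3-BPG to PGK. Buffer: 100mM TEA pH 7.6, 5mM MgCl2, 0.01% Tween-20. Wells lacking PGK served as controls.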

[9] = target: phosphoglycerate mutase (Leishmania major) (UniProt Q4Q090); test: qHTS Validation Assay to Find Inhibitors of Phosphoglycerate Mutase (AID 504548); further: series mostly up to about 58 µM
Method in brief: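 Lm PGAM 1.25nM final; 100 mM TEA pH 7.6, 5 mM MgCl2, 0.01% Tween-20; 45 min RT; Kinase-GloPlus, 10 min; end-point luminescence. Enzyme-free wells as negative controls.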

[10] = target: DNA dC->dU-editing enzyme APOBEC-3G (Homo sapiens) (UniProt Q9HC16); test: qHTS for inhibitors of Vif-A3G interactions: Validation (AID 588379)
Sequence of DNA dC->dU-editing enzyme APOBEC-3G (Homo sapiens) (Q9HC16 whole entry, looked up): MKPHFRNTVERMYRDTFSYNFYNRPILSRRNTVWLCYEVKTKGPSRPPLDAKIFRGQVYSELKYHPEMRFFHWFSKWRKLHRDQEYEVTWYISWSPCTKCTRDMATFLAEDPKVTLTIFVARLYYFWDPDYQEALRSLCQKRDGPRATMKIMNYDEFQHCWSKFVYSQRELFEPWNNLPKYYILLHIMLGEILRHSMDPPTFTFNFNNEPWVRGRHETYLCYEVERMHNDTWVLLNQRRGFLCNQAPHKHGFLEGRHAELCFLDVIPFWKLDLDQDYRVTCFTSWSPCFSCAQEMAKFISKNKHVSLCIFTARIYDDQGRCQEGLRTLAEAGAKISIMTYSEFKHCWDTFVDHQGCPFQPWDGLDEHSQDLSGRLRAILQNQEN
Method in brief: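 Yellow fluorescence (Ex 488, Em 500-530) of Vif-coexpressing HeLa A3G-eYFP cells, scanned by Acumen cytometer, reports blocked A3G degradation. Cells plated at 700/well overnight at 37 deg C before compound addition, then a further overnight compound incubation at 37 deg C.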

[11] = target: Estrogen receptor (Homo sapiens) (UniProt P03372); test: qHTS assay for small molecule antagonists of estrogen receptor alpha signaling (AID 588513; active means well fitted curve in the direction sought with a large enough effect in the signal ratio, with a control signal flat, not every such curve was filed as active; the % refers to the signal ratio)
Sequence of Estrogen receptor (Homo sapiens) (P03372 whole entry, looked up): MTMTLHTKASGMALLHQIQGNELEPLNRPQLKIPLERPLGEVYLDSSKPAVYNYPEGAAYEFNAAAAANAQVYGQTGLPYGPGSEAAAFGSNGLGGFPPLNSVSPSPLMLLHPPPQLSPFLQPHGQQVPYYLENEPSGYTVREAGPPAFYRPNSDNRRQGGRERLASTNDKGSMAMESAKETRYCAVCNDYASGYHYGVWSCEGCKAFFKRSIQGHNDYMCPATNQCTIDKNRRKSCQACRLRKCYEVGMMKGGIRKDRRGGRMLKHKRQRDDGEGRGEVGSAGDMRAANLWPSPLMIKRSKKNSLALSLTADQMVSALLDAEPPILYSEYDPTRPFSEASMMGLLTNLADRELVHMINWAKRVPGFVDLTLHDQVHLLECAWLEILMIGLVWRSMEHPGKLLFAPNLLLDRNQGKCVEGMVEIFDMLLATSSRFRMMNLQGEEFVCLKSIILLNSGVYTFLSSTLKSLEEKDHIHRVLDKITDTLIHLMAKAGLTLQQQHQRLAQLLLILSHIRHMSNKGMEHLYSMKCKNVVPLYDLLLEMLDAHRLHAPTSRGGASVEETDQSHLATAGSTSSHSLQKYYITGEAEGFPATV
Method in brief: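 Antagonist-mode qHTS in ER-alpha-UAS-bla HEK 293 cells: compound titration, 0.5nM estradiol for 18 h, CCF4 fluorescence, Hill-derived IC50.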

[12] = target: Estrogen receptor (Homo sapiens) (UniProt P03372); test: qHTS assay for small molecule agonists of estrogen receptor alpha signaling (AID 588514; calls by dose curve; further: nearly all actives have a fitted effect of over 70% in size; further: potency means the concentration at half of the fitted maximal effect)
Method in brief: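 EC50 and efficacy came from Hill fits of beta-lactamase reporter signal (CCF4 dye, 2 h at room temperature) scaled between DMSO and 20 nM 17-beta-estradiol. Agonist mode: HEK293 ER-alpha-UAS-bla cells in charcoal/dextran-stripped serum medium, 18 h compound exposure at 37 C.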

[13] = target: Androgen receptor (Homo sapiens) (UniProt P10275); test: qHTS assay for small molecule agonists of androgen receptor signaling (AID 588515; active means well fitted curve in the direction sought with a large enough effect in the signal ratio, with a control signal flat; the % refers to the signal ratio); details: AR-UAS-bla HEK293, beta-lactamase ratio, agonist 16 h; stronger effect = higher value
Sequence of Androgen receptor (Homo sapiens) (P10275 whole entry, looked up): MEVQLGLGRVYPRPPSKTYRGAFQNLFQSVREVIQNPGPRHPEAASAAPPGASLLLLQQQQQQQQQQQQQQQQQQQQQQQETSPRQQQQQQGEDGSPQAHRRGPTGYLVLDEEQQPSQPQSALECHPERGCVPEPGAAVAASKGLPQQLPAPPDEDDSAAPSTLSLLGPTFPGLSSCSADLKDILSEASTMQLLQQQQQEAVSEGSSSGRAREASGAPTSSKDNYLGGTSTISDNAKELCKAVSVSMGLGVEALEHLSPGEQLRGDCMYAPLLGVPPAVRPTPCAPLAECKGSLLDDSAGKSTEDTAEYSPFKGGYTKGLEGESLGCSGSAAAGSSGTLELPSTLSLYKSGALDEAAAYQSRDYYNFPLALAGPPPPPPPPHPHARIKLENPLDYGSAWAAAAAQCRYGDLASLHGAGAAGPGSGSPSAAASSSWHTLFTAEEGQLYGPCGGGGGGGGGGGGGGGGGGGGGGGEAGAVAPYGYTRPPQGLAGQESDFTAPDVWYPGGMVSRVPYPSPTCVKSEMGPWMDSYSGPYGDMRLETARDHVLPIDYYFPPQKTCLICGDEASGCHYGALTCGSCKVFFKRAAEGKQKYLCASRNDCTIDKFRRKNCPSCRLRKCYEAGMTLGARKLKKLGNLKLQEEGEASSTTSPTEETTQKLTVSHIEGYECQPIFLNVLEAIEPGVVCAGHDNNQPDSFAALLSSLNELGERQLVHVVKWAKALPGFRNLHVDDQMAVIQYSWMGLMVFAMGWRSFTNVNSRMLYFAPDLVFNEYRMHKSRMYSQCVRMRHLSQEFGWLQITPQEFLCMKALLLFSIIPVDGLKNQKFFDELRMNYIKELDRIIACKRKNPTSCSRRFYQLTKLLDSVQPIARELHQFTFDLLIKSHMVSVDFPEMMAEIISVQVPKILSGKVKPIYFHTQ
Method in brief: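 Stimulation of an AR-responsive β-lactamase reporter in GripTite HEK293 cells was measured after 16 h compound exposure at 37 °C, via CCF4 fluorescence after 2 h RT. EC50 from Hill fits, normalized to R1881 at 30 nM.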

[14] = target: Androgen receptor (Homo sapiens) (UniProt P10275); test: qHTS assay for small molecule antagonists of androgen receptor signaling (AID 588516; active means well fitted curve in the direction sought with a large enough effect in the signal ratio, with a control signal flat, not every such curve was filed as active; the % refers to the signal ratio)
Method in brief: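 Compounds tested in titration against 10 nM R1881 in AR-responsive bla reporter HEK 293 cells; CCF4 fluorescence (460/530 nm) after 16 h exposure gave IC50 and efficacy.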

[15] = qHTS assay for small molecule antagonists of peroxisome proliferator-activated receptor delta signaling (AID 588535; active means well fitted inhibition curve with a large enough effect in the signal ratio, with a control signal flat, not every such curve was filed as active; the % refers to the signal ratio;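 on max response: cells co-treated with a PPAR-delta agonist as stimulator during compound exposure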); details: HEK293T PPARd-UAS-bla, beta-lactamase FRET ratio, 18 h; 460 nm channel
Method in brief: (§1)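 Titrations were run on PPAR-delta-UAS-bla HEK293T cells in charcoal/dextran-stripped serum, incubated 18 h at 37 C. CCF4 fluorescence (460/530 nm) after 2 h RT; Hill equation yields IC50 and maximal response.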

[16] = target: Peroxisome proliferator-activated receptor delta (Homo sapiens) (UniProt Q03181); test: as above
Sequence of Peroxisome proliferator-activated receptor delta (Homo sapiens) (Q03181 whole entry, looked up): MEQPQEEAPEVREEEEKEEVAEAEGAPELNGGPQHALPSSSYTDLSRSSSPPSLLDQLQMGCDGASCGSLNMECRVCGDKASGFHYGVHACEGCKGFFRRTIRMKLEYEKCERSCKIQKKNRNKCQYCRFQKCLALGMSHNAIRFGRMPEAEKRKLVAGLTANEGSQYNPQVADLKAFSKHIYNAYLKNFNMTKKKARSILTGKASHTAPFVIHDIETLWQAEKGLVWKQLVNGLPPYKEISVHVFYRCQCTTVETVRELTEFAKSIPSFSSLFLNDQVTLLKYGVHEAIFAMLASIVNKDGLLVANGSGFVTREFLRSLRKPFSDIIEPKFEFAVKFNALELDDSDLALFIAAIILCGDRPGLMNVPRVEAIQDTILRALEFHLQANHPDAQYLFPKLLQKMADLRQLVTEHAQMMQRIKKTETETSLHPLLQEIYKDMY
Method in brief: as §1

[17] = target: Bile acid receptor (Homo sapiens) (UniProt Q96RI1); test: qHTS assay for small molecule antagonists of farnesoid X receptor signaling (AID 588526; calls by dose curve)
Sequence of Bile acid receptor (Homo sapiens) (Q96RI1 whole entry, looked up): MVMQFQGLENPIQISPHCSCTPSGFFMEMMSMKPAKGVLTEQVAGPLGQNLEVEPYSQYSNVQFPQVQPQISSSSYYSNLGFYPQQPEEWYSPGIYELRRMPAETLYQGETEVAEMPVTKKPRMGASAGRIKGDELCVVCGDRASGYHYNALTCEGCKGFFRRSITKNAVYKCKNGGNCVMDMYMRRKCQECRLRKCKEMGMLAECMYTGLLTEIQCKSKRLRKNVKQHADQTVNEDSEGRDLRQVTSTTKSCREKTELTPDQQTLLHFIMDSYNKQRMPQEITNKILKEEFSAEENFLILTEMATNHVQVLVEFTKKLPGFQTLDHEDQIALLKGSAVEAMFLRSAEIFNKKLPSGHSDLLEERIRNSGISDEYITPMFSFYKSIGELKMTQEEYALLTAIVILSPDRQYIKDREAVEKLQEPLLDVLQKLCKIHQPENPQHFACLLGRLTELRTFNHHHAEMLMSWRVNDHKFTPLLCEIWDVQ
Method in brief: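 Beta-lactamase reporter antagonist mode: HEK293T FXR-UAS-bla cells, titrated compound, CDCA stimulation, 16 h 37 C, CCF4 dye 2 h RT. Data normalized to CDCA 50 uM and DMSO; Hill-fit IC50.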

[18] = target: Glucocorticoid receptor (Homo sapiens) (UniProt P04150); test: qHTS assay for small molecule agonists of glucocorticoid receptor signaling (AID 588532; active means well fitted curve in the direction sought with a large enough effect in the signal ratio, with a control signal flat; the % refers to the signal ratio); details: HeLa MMTV-bla, beta-lactamase ratio, agonist, 18 h; stronger effect = higher value; percent of dexamethasone control, DMSO zero
Sequence of Glucocorticoid receptor (Homo sapiens) (P04150 whole entry, looked up): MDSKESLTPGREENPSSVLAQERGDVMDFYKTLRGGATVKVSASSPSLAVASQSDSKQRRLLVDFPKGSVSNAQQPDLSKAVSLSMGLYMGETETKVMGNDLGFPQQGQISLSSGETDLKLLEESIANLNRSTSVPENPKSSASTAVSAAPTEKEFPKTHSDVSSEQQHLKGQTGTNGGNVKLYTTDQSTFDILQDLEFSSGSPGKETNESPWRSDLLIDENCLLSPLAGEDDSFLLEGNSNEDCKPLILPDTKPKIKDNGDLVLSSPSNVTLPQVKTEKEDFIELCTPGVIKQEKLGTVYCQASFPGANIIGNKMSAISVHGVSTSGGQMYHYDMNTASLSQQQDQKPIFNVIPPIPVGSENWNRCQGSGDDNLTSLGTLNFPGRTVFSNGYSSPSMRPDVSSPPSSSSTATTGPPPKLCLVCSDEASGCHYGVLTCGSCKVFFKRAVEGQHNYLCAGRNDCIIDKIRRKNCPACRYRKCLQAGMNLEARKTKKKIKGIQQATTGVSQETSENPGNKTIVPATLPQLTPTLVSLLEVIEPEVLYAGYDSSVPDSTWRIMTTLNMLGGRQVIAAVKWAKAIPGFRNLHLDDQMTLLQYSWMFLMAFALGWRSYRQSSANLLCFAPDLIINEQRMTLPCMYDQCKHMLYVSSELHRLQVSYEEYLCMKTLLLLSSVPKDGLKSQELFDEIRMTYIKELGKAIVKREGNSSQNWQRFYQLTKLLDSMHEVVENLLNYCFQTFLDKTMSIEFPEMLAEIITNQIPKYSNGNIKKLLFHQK
Method in brief: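 Using MMTV-bla HeLa cells in medium with 1% stripped FBS and 25 mM HEPES, compounds were titrated and incubated overnight-length (18 h). Beta-lactamase cleavage of CCF4 was quantified by dual-emission fluorescence.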

[19] = target: Ubiquitin carboxyl-terminal hydrolase 1 (Homo sapiens) (UniProt O94782); test: Inhibitors of USP1/UAF1: Pilot qHTS (AID 504865); further: nearly all actives have a fitted effect of over 35% in size; further: potency means the concentration at half of the fitted maximal effect;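 on activity change, negative = inhibition: rhodamine fluorescence freed from ubiquitin-rhodamine substrate followed over time; top concentration of the series differs between compounds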
Sequence of Ubiquitin carboxyl-terminal hydrolase 1 (Homo sapiens) (O94782 whole entry, looked up): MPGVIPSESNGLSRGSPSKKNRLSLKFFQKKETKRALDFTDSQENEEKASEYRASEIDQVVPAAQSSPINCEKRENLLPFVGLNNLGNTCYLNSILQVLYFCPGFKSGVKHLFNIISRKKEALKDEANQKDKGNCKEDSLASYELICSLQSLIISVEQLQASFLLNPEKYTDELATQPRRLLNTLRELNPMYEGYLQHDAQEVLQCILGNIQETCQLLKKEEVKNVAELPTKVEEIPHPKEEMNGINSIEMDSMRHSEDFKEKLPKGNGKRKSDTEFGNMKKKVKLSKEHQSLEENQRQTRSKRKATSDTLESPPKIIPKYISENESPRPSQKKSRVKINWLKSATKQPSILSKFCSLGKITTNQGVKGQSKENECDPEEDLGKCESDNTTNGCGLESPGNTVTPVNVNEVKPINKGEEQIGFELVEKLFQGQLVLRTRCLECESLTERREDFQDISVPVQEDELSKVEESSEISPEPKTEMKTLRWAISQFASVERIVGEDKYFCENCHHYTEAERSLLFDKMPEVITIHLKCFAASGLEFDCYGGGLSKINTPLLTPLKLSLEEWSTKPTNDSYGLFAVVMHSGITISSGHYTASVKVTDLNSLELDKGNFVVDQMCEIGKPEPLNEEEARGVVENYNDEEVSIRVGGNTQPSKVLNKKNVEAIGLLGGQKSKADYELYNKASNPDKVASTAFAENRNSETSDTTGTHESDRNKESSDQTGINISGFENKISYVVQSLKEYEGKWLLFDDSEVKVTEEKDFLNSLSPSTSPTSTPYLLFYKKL
Method in brief: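 Enzyme-free wells gave the negative control, while test wells held 1nM USP1/UAF1 preincubated with compound for 15 min at room temperature. Ub-Rho at 150nM final started the reaction, and fluorescence at 480/540 nm was recorded kinetically.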

[20] = target: Glucocorticoid receptor (Homo sapiens) (UniProt P04150); test: qHTS assay for small molecule antagonists of glucocorticoid receptor signaling (AID 588533; active means well fitted inhibition curve with a large enough effect in the signal ratio, with a control signal flat, not every such curve was filed as active; the % refers to the signal ratio;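 further: cells stimulated with 2 nM dexamethasone as agonist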)
Method in brief: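 Antagonist-mode qHTS: compound titrations added to GRE-bla HeLa cells, then dexamethasone 2 nM final; 18 h, 37 C. CCF4 FRET fluorescence normalized to dexamethasone and DMSO; IC50 from Hill fit.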

CN1Cc2c(N)cccc2C(c2ccccc2)C1 (centres undefined)
outcome [1]: inactive
outcome [2]: inactive
outcome [3]: inactive
viability change [3]: 7.68%
outcome [4]: inactive
outcome [5]: inactive
outcome [6]: inactive
outcome [7]: inactive
outcome [8]: inactive
outcome [9]: inactive

CC[N+](C)(C)Cc1ccccc1Br
outcome [5]: inactive
outcome [6]: inactive

COC(=O)[C@H]1[C@H]2CC3c4[nH]c5ccccc5c4CCN3C[C@@H]2CC[C@@H]1O (some centres undefined)
outcome [10]: inactive

COC(=O)C1=C(C)NC(C)=C(C(=O)OCCCN2CCC(c3ccccc3)(c3ccccc3)CC2)[C@H]1c1cccc([N+](=O)[O-])c1
outcome [10]: inactive

CC(C)=O
outcome [11]: inactive
Potency [12]: inactive
activation [13]: 7.27% (inactive)
outcome [14]: inactive
max response [15]: -10.3%
outcome [16]: inactive

O=CCCCC=O
outcome [11]: inactive
Potency [12]: inactive
Potency [17]: inactive
activation [18]: 5.8% (inactive)
max response [15]: 37.6%
outcome [16]: inactive

Cc1cn([C@H]2C[C@H](O)[C@@H](CO)O2)c(=O)[nH]c1=O
Potency [19]: inactive
outcome [10]: inactive

O=C(O)CCC(=O)C(=O)O
Potency [19]: inactive
outcome [11]: inactive
Potency [12]: inactive
activation [18]: -1.14% (inactive)
outcome [20]: inactive

C=C1C(=CC=C2CCC[C@@]3(C)[C@@H]2CC[C@H]3[C@H](C)CCCC(C)C)C[C@@H](O)C[C@@H]1O
Potency [19]: 22.4 µM (active)

CC1=C(/C=C/C(C)=C/C=C/C(C)=C/CO)C(C)(C)CCC1
outcome [10]: inactive
outcome [11]: inactive
Potency [12]: 3.16 µM (active)

IC(I)I
Potency [19]: inactive
Potency [17]: inactive
activation [18]: 16.8% (inactive) and -7.64% (inactive)
outcome [20]: inactive
max response [15]: 3.49% and 21.3%
outcome [16]: inactive

CCOc1ccc2c(c1)C(C)=CC(C)(C)N2
activity change, negative = inhibition [19]: -8.83% [at 11.4 µM] (inactive)
outcome [11]: inactive
Potency [12]: inactive
activation [13]: 15.4% (inactive)
outcome [14]: inactive

O=C(O)CC/C=C\CC[C@H]1[C@@H](N2CCCCC2)[C@@H](O)C[C@@H]1OCc1ccc(-c2ccccc2)cc1
Potency [19]: inactive
outcome [10]: inactive

CCCC(=O)Nc1ncnc2c1ncn2[C@@H]1O[C@@H]2COP(=O)(O)O[C@H]2[C@H]1OC(=O)CCC
Potency [19]: inactive
outcome [10]: inactive

O=c1ccn([C@@H]2O[C@H](CO)[C@@H](O)[C@H]2O)c(=O)[nH]1
outcome [10]: inactive

C[C@H]1C[C@H]2[C@@H]3CCC4=CC(=O)C=C[C@]4(C)[C@@]3(F)[C@@H](O)C[C@]2(C)[C@@]1(O)C(=O)CO
Potency [19]: inactive
outcome [20]: inactive

Nc1ncnc2c1ncn2[C@@H]1O[C@H](COP(=O)(O)OP(=O)(O)OP(=O)(O)O)[C@@H](O)[C@H]1O
Potency [19]: inactive

CC(O)CO (centres undefined)
Potency [19]: inactive
outcome [11]: inactive
Potency [12]: inactive
Potency [17]: inactive
activation [18]: -4.49% (inactive) and -3.73% (inactive)
outcome [20]: inactive
max response [15]: 21.4% and -10.4%
outcome [16]: inactive

Cc1ccccc1
Potency [19]: inactive
activation [18]: -1.45% (inactive) and 2.79% (inactive)
outcome [20]: inactive
max response [15]: 1.03% and 40.9%
outcome [16]: inactive
